# Results taken from PubChem BioAssay.
# Unmarked numbers belong to inactive results. The source made the active and inactive calls. Rule as the data show it, unless noted: active = inhibition above about 30%; inactive = the rest.
# Tests used:
# [1] = biological target: Nuclear receptor coactivator 3 (Homo sapiens) (UniProt Q9Y6Q9); experiment: NCOA3 GAL4-fusion reporter inhibition – cell-based, luminescence, quadruplicate, confirmation (AID 588792;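 active = mean inhibition over 43.08%, the solvent-only control mean plus 3 SD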;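 also: 0% = DMSO treated cells and 100% = gossypol at 36 µM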); conditions: HEK293 GAL4-SRC3 luciferase reporter, at 3.6 µM, hits give high values
# [2] = system: transactivating tegument protein VP16 (Human herpesvirus 1), Gal4-VP16 luciferase reporter; experiment: repression of VP16-driven luciferase reporter – cell-based, luminescence, high throughput, counter-screen for SRC3 inhibitor project (AID 588794); conditions: mammalian cells, at 3.6 µM, hits give high values
# Sequence of Nuclear receptor coactivator 3 (Homo sapiens) (Q9Y6Q9 whole entry, looked up, the tested form may be a part): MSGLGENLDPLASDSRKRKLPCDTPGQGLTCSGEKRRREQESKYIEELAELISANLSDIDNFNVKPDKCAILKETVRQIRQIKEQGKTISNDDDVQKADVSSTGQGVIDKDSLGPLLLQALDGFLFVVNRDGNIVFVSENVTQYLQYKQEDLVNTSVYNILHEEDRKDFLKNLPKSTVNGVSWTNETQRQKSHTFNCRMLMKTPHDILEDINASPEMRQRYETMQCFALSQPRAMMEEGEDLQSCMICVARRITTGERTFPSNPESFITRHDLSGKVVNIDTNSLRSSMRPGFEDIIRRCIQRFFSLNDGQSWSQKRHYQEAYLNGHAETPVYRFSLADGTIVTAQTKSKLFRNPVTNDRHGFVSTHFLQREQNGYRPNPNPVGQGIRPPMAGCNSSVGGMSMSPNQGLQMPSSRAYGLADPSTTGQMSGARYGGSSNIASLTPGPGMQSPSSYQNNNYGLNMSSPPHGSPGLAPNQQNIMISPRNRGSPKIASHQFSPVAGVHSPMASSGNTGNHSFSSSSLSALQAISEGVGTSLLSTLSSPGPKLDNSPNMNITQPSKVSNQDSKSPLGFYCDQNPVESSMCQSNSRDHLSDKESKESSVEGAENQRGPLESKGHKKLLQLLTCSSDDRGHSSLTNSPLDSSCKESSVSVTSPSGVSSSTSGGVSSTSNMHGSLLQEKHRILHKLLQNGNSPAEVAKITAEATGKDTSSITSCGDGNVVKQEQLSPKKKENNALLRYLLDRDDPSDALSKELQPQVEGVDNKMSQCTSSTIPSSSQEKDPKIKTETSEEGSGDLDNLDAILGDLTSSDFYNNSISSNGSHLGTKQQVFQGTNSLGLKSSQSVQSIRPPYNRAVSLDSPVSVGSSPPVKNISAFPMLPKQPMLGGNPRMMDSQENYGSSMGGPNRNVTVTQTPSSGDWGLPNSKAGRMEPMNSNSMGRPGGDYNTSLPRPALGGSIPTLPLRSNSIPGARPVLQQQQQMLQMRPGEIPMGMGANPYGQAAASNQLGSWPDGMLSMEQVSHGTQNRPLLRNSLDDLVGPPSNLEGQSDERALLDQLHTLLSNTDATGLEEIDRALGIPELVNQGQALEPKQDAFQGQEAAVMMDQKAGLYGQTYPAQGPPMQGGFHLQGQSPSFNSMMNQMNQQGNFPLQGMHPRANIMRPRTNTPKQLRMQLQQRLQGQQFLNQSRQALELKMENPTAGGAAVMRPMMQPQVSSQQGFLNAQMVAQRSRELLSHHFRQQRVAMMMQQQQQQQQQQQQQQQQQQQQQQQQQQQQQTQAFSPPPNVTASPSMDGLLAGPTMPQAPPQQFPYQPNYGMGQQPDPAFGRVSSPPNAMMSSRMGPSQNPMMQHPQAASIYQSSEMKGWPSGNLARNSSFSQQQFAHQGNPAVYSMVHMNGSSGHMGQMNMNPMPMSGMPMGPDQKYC
Structure (SMILES),inhibition [1],inhibition [2]
CCCN1CCN(C2CCCCC2NS(=O)(=O)c2ccccc2)CC1 (centres undefined),-7.15%,-2.22%
O=C(NNc1ccccc1)c1ccc(Cl)c(Cl)c1,19.8%,58.7% (active)
CC1CCCCC1NC(=O)Cn1cnc2ccccc2c1=O (centres undefined),10.5%,-4.34%
Cc1cccc(N2C(=O)c3cccnc3C2=O)c1,3.71%,-4.38%
COc1cc(OC)cc(-c2nn[nH]n2)c1,-10.5%,-1.27%
CCCCn1c(/N=C/c2ccc(N(C)C)cc2)nc2ccccc21,-1.05%,-4%
Cn1c(SCC(=O)Nc2ccc(Cl)cc2)nc(O)cc1=O,-1.75%,-9.43%
COc1ccc(NC(=O)N(C)C[C@H]2Oc3c(NC(=O)Nc4ccc(C(F)(F)F)cc4)cccc3C(=O)N([C@H](C)CO)C[C@@H]2C)cc1,10.2%,-6.34%
COc1cc(C(=O)NC2CCCc3c2cnn3-c2ccccc2F)cc(OC)c1OC (centres undefined),2.41%,21%
COc1ccc(NC(=O)C2CCN(S(=O)(=O)c3ccc4c(c3)CC(C)N4C(C)=O)CC2)cc1OC (centres undefined),9.24%,5.82%
Cc1ccc(S(=O)(=O)NCc2ccc(C(=O)N3CCN(c4ccc([N+](=O)[O-])cc4)CC3)cc2)cc1,17%,36.9% (active)
CN(C)S(=O)(=O)c1cccc(-c2nn(-c3ccccc3)cc2/C=C(\C#N)c2nc3ccccc3[nH]2)c1,1.73%,-4.19%
COc1ccc(OC)c(C2C3=C(CCCC3=O)NC3=C2C(=O)CCC3)c1,4.98%,-6.31%
CCCCCCCN1C2=NCCCN2c2ccccc21,-5.13%,21%
CC(C)OC(=O)c1sc2nc(-c3ccccc3)ccc2c1N,23.7%,-2.61%
COC(=O)COc1cccc(NC(=O)c2cccs2)c1,-1.66%,-12.7%

Structure (SMILES),inhibition [1],inhibition [2]
Cc1ccc(F)cc1NC(=O)C1CCN(c2cnccn2)CC1,-9.49%,-3.26%
CCN(CC)c1ccc(Nc2nc(N3CCOCC3)c3ccccc3n2)cc1,4.45%,20.2%
Cc1ccc(C(=O)NC2c3ccccc3-c3ccccc32)cc1,11.3%,12.1%
Cc1nccc(-c2ccc(-n3cnc4ccccc43)cc2)n1,23.8%,12.4%
O=C(Nc1ccn(Cc2ccccc2F)n1)c1ccc(COc2ccccc2Cl)cc1,10.9%,22.1%
O=C(Nc1cccc(S(=O)(=O)N2CCCCC2)c1)c1ccc(S(=O)(=O)C(F)F)cc1,3.35%,14.9%
CN1OC[C@@H]2CN(C(=O)c3ccc(-c4ccccc4)cc3)[C@H](c3ccc(-c4cccc(F)c4)cc3)C[C@@H]21,-6.51%,18.4%
O=C1N=C(N2CCN(c3ccccc3)CC2)S/C1=C\c1cn[nH]c1-c1ccccc1,8.51%,2.8%
O=C(N/N=C/c1cc(Br)ccc1O)c1cccc(N2CCCC2=O)c1,1.45%,30.7% (active)
COc1cc2c(ccc3cc(OC)c(OC)c(O)c32)cc1O,56.5% (active),-4.29%
CCN(CC)S(=O)(=O)c1cccc(NC(=O)C2SC(=Nc3ccc(C)cc3C)C(C(=O)NC(C)COC)=C2N)c1 (centres undefined),6.35%,5.31%
Cc1cccc(NC(=O)c2cc(-c3ccccn3)nc3ccccc23)c1C,-9.5%,8.29%
Cc1ccc(NC(=O)C2CCN(c3ncnc4c3nc3n4CCCCC3)CC2)cc1Cl,-20.6%,-3.54%
CO[C@@]12[C@@H]3N[C@@H]3CN1C1=C(C(=O)C(N)=C(C)C1=O)[C@@H]2COC(N)=O,35.1%,22%
CC(=O)Nc1cccc(C(=O)/C=C/c2ccc(F)cc2)c1,1.7%,2.15%
O=C(N/N=C/c1cc(Cl)ccc1O)c1ccncc1,16.7%,35.7% (active)
